Source: PubChem
Bim-Mcl-1 – disrupts Bim peptide binding to human Mcl-1 | Q07820 | Bead-based flow cytometry, Bim peptide-Mcl-1 binding | inhibition, % at 10 µM | actives 0.1% (n = 190,000) | AID 1009; in the data active = inhibition above about 40%;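 also: 0% = no compound tracer wells and 100% = peptide blocker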
Mcl1 Bid PPI – disrupts binding of human Mcl-1 to Bid peptide; Q07820; inhibition, % at 21.7 µM; actives 0.97% (n = 220,000); TR-FRET Mcl-1/Bid-Dy647 peptide binding, 1536-well;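 active = compounds that cut the binding signal by more than half at the single screening dose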;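 also: His-tagged Mcl-1 with europium anti-His antibody binding Bid BH3 peptide; 0% = Mcl-1 plus peptide wells and 100% = peptide-only wells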
BCLXL inh – blocks human Bcl-xL binding to Bim BH3 peptide; inhibition, % at 10.9 µM; GST-Bcl-xL / FITC-Bim BH3 peptide fluorescence polarization; actives 0.7% (n = 320,000);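 active = inhibition above the mean of all tested compounds plus 3 SD, cutoff set per campaign, cut at about 30% in these data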;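 also: 0% = DMSO wells and 100% = unlabeled Bim-BH3 peptide competitor; inhibitors lower millipolarization by displacing the labeled peptide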
GLD-1 TGE inh – GLD-1-TGE RNA interaction inhibition (C. elegans); Q17339; purified GLD-1 + fluorescein TGE RNA, fluorescence polarization; inhibition, % at 5.96 µM; actives 0.44% (n = 320,000);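 active = percent inhibition above a per-plate cutoff, the plate mean of test compounds plus 3 SD, cut at about 30% in these data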;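 also: 0% = DMSO wells with GLD-1 and probe and 100% = wells lacking GLD-1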
Target sequence (Q17339 whole entry, looked up): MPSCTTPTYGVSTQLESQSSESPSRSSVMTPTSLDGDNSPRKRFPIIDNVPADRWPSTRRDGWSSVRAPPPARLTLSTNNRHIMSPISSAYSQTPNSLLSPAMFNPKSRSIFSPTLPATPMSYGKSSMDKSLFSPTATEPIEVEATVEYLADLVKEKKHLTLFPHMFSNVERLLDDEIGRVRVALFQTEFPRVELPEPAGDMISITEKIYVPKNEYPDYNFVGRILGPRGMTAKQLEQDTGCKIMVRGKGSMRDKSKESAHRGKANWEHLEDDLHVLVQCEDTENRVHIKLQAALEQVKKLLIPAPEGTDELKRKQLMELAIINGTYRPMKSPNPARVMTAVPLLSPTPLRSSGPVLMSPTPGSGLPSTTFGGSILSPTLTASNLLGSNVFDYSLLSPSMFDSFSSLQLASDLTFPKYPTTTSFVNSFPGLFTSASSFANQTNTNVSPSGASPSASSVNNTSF
Mcl1-Noxa inh – disrupts binding of human Mcl-1 to Noxa peptide; Q07820; TR-FRET Mcl-1/Noxa peptide binding, 2 h; inhibition, % at 21.7 µM; actives 1.5% (n = 220,000); AID 1022;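 active = compounds that cut the protein-peptide binding signal by more than 50% relative to plate controls in a single-dose test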;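 also: His-tagged Mcl-1 with rhodamine Noxa BH3 peptide and terbium anti-His antibody; 0% = Mcl-1 plus Noxa peptide wells and 100% = peptide-only wells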
MCL1 BIM primary – disrupts human MCL1 binding to BIM-BH3 peptide; Q07820; GST-MCL1 / FITC-Bim-BH3 fluorescence polarization; inhibition, % at 10.9 µM; actives 0.68% (n = 320,000);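 active = inhibition above the mean inhibition of all tested compounds plus 3 SD, set per campaign, cut at about 40% in these data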;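 also: 0% = DMSO wells and 100% = unlabeled Bim-BH3 peptide control; higher means more loss of mP so more displacement of Bim peptide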
* = called active by the depositor; / = no result given. Sampled rows, rich in hits. Any-hit rate of the full collection: about 2.3%.

SMILES | Bim-Mcl-1 | Mcl1 Bid PPI | BCLXL inh | GLD-1 TGE inh | Mcl1-Noxa inh | MCL1 BIM primary
COc1ccc(Cn2c(CCC(=O)NCc3ccco3)nc3cccnc32)cc1 | -3 | -44 | 0 | -5 | 65* | -3
O=C(O)COc1ccccc1C(Nc1cccnc1)c1cc(Cl)c2cccnc2c1O (centres undefined) | -2 | 78* | / | / | 97* | /
Oc1ccccc1Nc1nc(NCC2CCCO2)c2ccccc2n1 (centres undefined) | 3 | -53 | 5 | 12 | 35 | 6
CCOC(=O)Cc1csc(NS(=O)(=O)c2ccc([N+](=O)[O-])cc2)n1 | / | / | 4 | 8 | / | 6
N#Cc1c2ccccc2nc2ccccc12 | / | -5 | 37* | 6 | 26 | 7
COc1cc(OC)c(NC(=O)Cc2cccs2)cc1Cl | / | / | 0 | -1 | / | 1
C[C@@H]1C[C@H]2[C@@H]3C[C@H](F)C4=CC(=O)C=C[C@]4(C)[C@@]3(Cl)[C@@H](O)C[C@]2(C)[C@H]1C(=O)COC(=O)C(C)(C)C | / | / | 0 | 5 | / | 5
C=C(C)C(=O)Nc1cccc(C2=NOC3(C2)C[C@@H](C(N)=O)N(C(=O)c2cc([N+](=O)[O-])cc([N+](=O)[O-])c2C)C3)c1 (some centres undefined) | / | -47 | -6 | 4 | 74* | -9
CC(=O)c1c(C)c(C)c2n1CCn1c(C)ccc1-2 | / | -258 | 36* | 18 | 26 | 31
O=C(CSc1ccccc1F)NCCCN1CCCC1=O | / | / | 0 | -4 | / | -6
CCN1C(=O)[C@H]2[C@@H](c3ccc(-c4ccc(Cl)c(Cl)c4)c(OC)c3)N3CCCC[C@@]3(C(=O)OC)[C@H]2C1=O | / | / | / | 6 | / | /
O=C(Cn1sc2ccccc2c1=O)NC12CC3CC(CC(C3)C1)C2 | -15 | 32 | 22 | 1 | 53* | 39
O=C1CN(C(=O)c2ccccc2)C(c2ccc(F)cc2)c2cc(Br)ccc2N1 (centres undefined) | / | / | 7 | -1 | / | 10
COc1ccc(-c2sc(Nc3ccccc3)n[n+]2C)c(C)c1C | / | / | 3 | 3 | / | 9
CO/N=C(\CCC(=O)O)c1cccs1 | / | -28 | -1 | 2 | 8 | -2
Cc1ccc(NC2=CC(=O)C(=O)c3ccccc32)c(C)c1 | / | / | 1 | 9 | / | 4
CCN(CC)c1ccc(NC(=O)c2cccc(C)c2OC)c(C)c1 | 2 | -21 | 2 | 5 | 62* | -5
O=c1c(O)c(-c2ccccc2)oc2cc(O)cc(O)c12 | / | / | / | 6 | / | /
COc1ccc(CCNC(=O)c2cc(=O)[nH]c3ccc(Br)cc23)cc1OC | -6 | -18 | 4 | 0 | 4 | 3
COc1cccc2c1c(NC(=O)Nc1ccc(F)cc1F)nn2C | / | 67* | -4 | 0 | 5 | -5
Cc1cc(O)ccc1N=Cc1c(C(F)(F)F)[nH][nH]c1=O | 0 | -40 | 22 | 6 | 9 | 16
Cc1cccc(C)c1NC(=O)c1cnccn1 | / | / | -4 | -1 | / | 3
C#CCOCCOCCOCCNc1nc(N2CCN(C(=O)[C@H]([C@@H](C)CC)n3cc([C@@H](N)CC(C)C)nn3)CC2)nc(N2CCN(C(=O)[C@H](Cc3ccc(O)cc3)n3cc([C@@H](N)CC(C)C)nn3)CC2)n1 | -2 | 60* | 2 | 1 | 21 | 7
Cc1ccc2c(CN3CCN(S(=O)(=O)c4ccccc4C(F)(F)F)CC3)cc(=O)oc2c1C | / | / | -1 | 7 | / | 4
COc1ccc(NC(=O)COC(=O)Cn2nnc3ccccc32)cc1 | -4 | -2 | 1 | 4 | -21 | -2
SMILES | Bim-Mcl-1 | Mcl1 Bid PPI | BCLXL inh | GLD-1 TGE inh | Mcl1-Noxa inh | MCL1 BIM primary
O=C1CC(=O)N(CCc2ccccc2)C(=O)N1CCc1ccccc1 | 0 | 9 | -63 | -47 | 13 | -70
O=C(C1CCN(S(=O)(=O)c2ccc(Br)s2)CC1)N1CCCCC1 | / | / | 9 | 3 | / | 9
CCC(=O)NCCc1nc2cc(NC(=O)c3ccc(F)cc3)ccc2n1C | / | / | 2 | -8 | / | 8
O=C(Nc1ccc2sccc2c1)c1ccc(Cl)s1 | -2 | 82* | 2 | 6 | 7 | 4
N#Cc1cc2cc3c(cc2nc1N1CCCCC1)OCCO3 | 0 | -7 | 8 | -3 | 6 | 6
Cn1c(=O)c(C(=O)COC(=O)c2cc(-c3ccco3)nc3ccccc23)c(N)n(CC2CC2)c1=O | 5 | -7 | 27 | 12 | 95* | 44*
CS(=O)(=O)c1ccc(C(=O)Nc2ccc(N3CCOCC3)cc2)c(Cl)c1 | -1 | -40 | 3 | -1 | 12 | -1
